# A selection: hits, their analogues and other compounds. The true share with any hit is near 2.9%.
# Shn3 3UTR inh – reduction of Shn3 3'UTR firefly luciferase signal, primary screen, Schnurri-3 inhibitor project, cell-based, Clone20 osteoblasts, set 2; AID 588674, 2011; hit rate 0.52% among 360,000; Clone20 osteoblast Shn3 3'UTR firefly luciferase, 24 h; inhibition, % at 12.5 µM;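 active = mean inhibition of at least 75% with every replicate also reaching 75%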;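 note: 0% = median of neutral control wells and 100% = pilot-screen positive control compound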
# HIF-2a inh – HIF-2a reporter inhibitors, primary screen, luminescence, 786-0 RCC cells. inhibition, % at 18.8 µM. 786-0 RCC cells HIF-2a reporter, luciferase luminescence, overnight. AID 624352, 2012. hit rate 0.72% among 360,000;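 active = inhibition of the luminescence signal of 40% or more relative to plate controls, in a single-dose primary screen at 18.75 µM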
# EBV LMP1 NFkB – EBV LMP1-driven NF-kappaB luciferase reporter inhibitors, primary screen, cell-based, luminescence, single point; LMP1-induced NF-kappaB luciferase reporter cells; inhibition, % at 12.5 µM; hit rate 0.69% among 350,000; in the data active = inhibition above about 41%;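 note: 0% = neutral control wells and 100% = reference inhibitor control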
# KKLEB tox – cytotoxicity in KKLEB CF airway cells, primary screen, cytotoxicity control for CF NF-kB inhibitor project, cell-based, uHTS, fluorescence assay plates | KKLEB CF airway cells viability, ATPlite luminescence, overnight; active compounds read low; cells stimulated with P. aeruginosa culture filtrate | activity change (cytotoxicity), % at 5 µM | hit rate 0.36% among 360,000;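 active = corrected activity change at or below -50% at 5 µM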
# CF NFkB block – inhibitors of PAF-induced NF-kB signaling, primary screen, cell-based, GFP fluorescence, uHTS | inhibition, % at 5 µM | KKLEB NF-kB-GFP reporter, GFP fluorescence overnight | hit rate 0.86% among 360,000 | AID 588850, 2011;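 active = at least 50% inhibition at 5 µM, scaled per plate between neutral and stimulator controls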;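 note: PAF is a Pseudomonas aeruginosa culture filtrate used as stimulus; plate controls were PAF-stimulated DMSO wells for no effect and unstimulated DMSO wells for full effect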
# Peg3 prom inh – Peg3 promoter-driven luciferase inhibitors, primary screen, cell-based, HeLa, luciferase luminescence | AID 588405, 2011 | hit rate 1.7% among 360,000 | HeLa PEG-Prom luciferase reporter, overnight | inhibition, % at 20 µM;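 active = inhibition of at least 50% at 20 µM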
# CF NFkB inh conf – inhibitors of PAF-induced NF-kB signaling, retest, confirmation, cell-based, GFP fluorescence, single concentration | shares compounds with CF NFkB block | KKLEB CF airway cells, overnight | inhibition, % at 5 µM | hit rate 64% among 1,300 | AID 602472, 2012; in the data active = inhibition above about 40%;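 note: stimulus PAF is a Pseudomonas aeruginosa filtrate and not platelet activating factor; plate controls were DMSO wells with stimulus for no effect and unstimulated DMSO wells for full effect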
# Starred values were filed as active, the others as inactive; . = not tested or not shown.
SMILES,Shn3 3UTR inh,HIF-2a inh,EBV LMP1 NFkB,KKLEB tox,CF NFkB block,Peg3 prom inh,CF NFkB inh conf
O=C(COC(=O)c1ccc2c(c1)OCO2)Nc1ccccc1Cl,-10.5,0.0,1.0,-4.8,13.0,-0.8,.
O=C(OC1CCOC1=O)c1ccccc1C(=O)c1ccc(Cl)c([N+](=O)[O-])c1 (stereo unspecified),8.8,-8.4,-6.1,-11.6,71.9*,-2.2,51.5*
CC(C)c1ccc(NC(=O)COC(=O)[C@@H]2CCCN2C(=O)c2cccs2)cc1,-34.6,-24.6,-1.1,16.0,-19.3,-13.1,.
CC(OC(=O)c1ccc2c(=O)n3c(nc2c1)CCCCC3)C(=O)Nc1ccc(F)cc1Cl (stereo unspecified),-5.0,5.3,4.9,-7.8,-3.4,-3.5,.
COc1ccc(C(C)NC(=O)C2CCN(CCCc3ccccc3)CC2)cc1OC (stereo unspecified),27.4,-8.2,.,-3.0,1.3,-0.1,.
CCOC(=O)c1c(C)[nH]c(C)c1C(=O)CSc1nc2ccccc2c(=O)n1-c1ccc(CC)cc1,89.8*,-10.8,20.1,-19.1,55.9*,44.2,36.7
Cc1nc(N2CCC(C(N)=O)CC2)c2c(-c3cccs3)csc2n1,15.2,23.9,12.5,-15.9,66.7*,18.1,68.2*
COc1cc2c(c(OC)c1OC)-c1ccc(NCc3ccccc3)c(=O)cc1C(NC(C)=O)CC2 (stereo unspecified),21.4,24.0,12.4,-37.0,63.6*,1.3,86.6*
Cc1c(C(=O)N2CCC(Cc3ccccc3)CC2)cccc1[N+](=O)[O-],20.4,23.7,11.6,-4.4,51.2*,16.8,43.1*
Cc1cc(C)nc(Sc2ncnc(N)c2[N+](=O)[O-])n1,40.4,17.9,16.6,-12.0,63.0*,26.5,63.1*
CCC(C(=O)OCC(=O)C1(O)CCC2C3CCC4=CC(=O)CCC4(C)C3C(O)CC21C)C(C)C (stereo unspecified),42.4,0.0,-2.8,5.4,56.4*,28.8,10.5
Cc1ccc2occ(/C=N/NC(=O)c3ccccc3Br)c(=O)c2c1,26.3,34.0,0.1,0.6,57.2*,29.1,57.1*
O=C(Cc1ccsc1)NCc1ccccc1F,17.5,-48.0,-0.3,4.0,-16.0,-44.5,.
Cc1c(C=O)c(C=O)c(C)n1Cc1ccccc1,9.3,-17.9,0.6,-48.4,53.1*,41.4,66.0*
O=C(COC(=O)C1CC1)NCc1ccc(Cl)cc1Cl,-12.7,2.0,-4.9,-4.1,6.0,5.4,.
Fc1cccc(Cl)c1/C=N/Nc1c(Cl)cncc1Cl,0.9,-94.6,5.3,-12.6,52.8*,-60.4,67.0*
COc1ccccc1C(=O)NC(=O)COc1ccc([N+](=O)[O-])cc1,-7.6,2.0,-2.6,17.4,-11.1,2.1,.
Cc1ccc2occ(/C=N/NC(=O)c3ccc(O)cc3)c(=O)c2c1,-8.6,19.3,-4.5,-23.8,65.6*,-5.6,28.5
COc1ccc(S(=O)(=O)N2c3ccc(F)cc3CCC2C)cc1 (stereo unspecified),-13.6,20.2,1.6,-5.1,50.0*,8.0,83.3*
CCc1nn(C(CC)C(=O)NCCCN2CC(C)CC(C)C2)c(=O)c2cc3oc(C)cc3n12 (stereo unspecified),2.8,4.9,-1.1,13.5,13.4,31.2,.
CCOC(=O)C1=C(C)Nc2ccccc2N=C1NC(=O)c1oc2ccccc2c1COC,4.4,4.1,8.4,-15.3,55.2*,65.4*,57.7*
CNC(=O)N(C1=NCCCCC1)c1ccc(Br)cc1,-10.0,18.5,-0.8,-21.1,5.4,13.6,.
CC(Sc1nc2ncc(Cl)cc2[nH]1)C(=O)Nc1ccccc1[N+](=O)[O-] (stereo unspecified),-0.4,12.4,-3.9,-14.3,52.7*,15.4,3.0
CCn1c2ccccc2c2nnc(SCc3ccccc3)nc21,16.1,-14.2,-16.6,-6.6,-4.3,18.7,.
C=CCN(CC=C)c1ncnc2[nH]ncc12,4.7,14.8,29.1,3.1,65.0*,13.3,63.0*
SMILES,Shn3 3UTR inh,HIF-2a inh,EBV LMP1 NFkB,KKLEB tox,CF NFkB block,Peg3 prom inh,CF NFkB inh conf
CCc1nc2ccc(C(=O)NCCOc3ccc(OC)cc3)cn2c1N(C=O)Cc1ccc(OC)cc1,10.2,-2.3,.,-2.4,-0.8,-7.5,.
Cc1nc2ncnn2c(C)c1C/C=C/c1ccccc1,16.8,19.7,2.3,-8.4,8.1,12.5,.
COc1ccc(CNc2nn3c(-c4cccc(C(=O)N(C)C)c4)cnc3s2)cc1,-12.4,22.7,.,2.3,84.0*,56.1*,90.7*
CC[C@]12c3[nH]c4ccc(Cl)cc4c3CCN1C(=O)[C@@H](CC(=O)NCCC1=CCCCC1)C[C@@H]2C(=O)N1CCN(C(=O)C2CC2)CC1,-7.7,-8.9,-2.4,-7.6,16.1,35.4,.
CC1=C(C(=O)OCc2ccc3c(c2)OCO3)C(c2ccc(O)c([N+](=O)[O-])c2)NC(=O)N1 (stereo unspecified),16.1,19.9,11.8,-7.8,69.4*,3.0,75.7*
O=C(CCS(=O)(=O)c1ccccc1)N(CCCN1CCOCC1)c1nc2c(F)cccc2s1,43.9,-75.0,-3.6,-39.0,93.6*,103.6*,71.4*
COc1cc(-c2cc(C(=O)Nc3ccc(S(=O)(=O)NCc4ccco4)cc3)c3ccccc3n2)cc(OC)c1OC,-1.5,10.8,-52.6,7.9,64.5*,58.5*,97.7*
Cc1nc(N)c(C#N)c(-c2cccnc2)c1-c1ccccc1,23.1,28.6,15.6,-5.4,63.4*,8.8,68.0*
C=CCn1c(SCc2csc(C)n2)nc2sc3c(c2c1=O)CCCCC3,24.7,14.8,-2.2,13.8,13.6,-2.2,.
CCOC(=O)N1CCN(S(=O)(=O)c2ccc(C(=O)Nc3nc4ccccc4s3)cc2)CC1,26.8,-0.7,-11.8,11.8,-10.5,3.4,.
COc1ccccc1-c1csc(NC(=O)c2cc(-c3cccs3)nc3ccccc23)n1,4.6,12.9,1.9,1.7,16.4,8.9,.
CCOC(=O)c1c(C)[nH]c(C(=O)N/N=C/c2ccc(Br)cc2)c1C,8.0,-32.1,-2.9,-31.3,56.4*,-9.4,79.4*
CNc1ccc(S(=O)(=O)NCC(=O)OCC(=O)Nc2cccc(Cl)c2Cl)cc1[N+](=O)[O-],1.4,5.7,1.4,-0.4,-5.8,7.0,.
Oc1ccc(Cl)cc1Cc1cc(Cl)ccc1O,24.9,-7.7,7.1,29.6,77.0*,42.0,90.2*

# Source: PubChem BioAssay
